Assay results reported in PubChem BioAssay.
Inconclusive results are not listed. Calls of active or inactive are those of the source.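 How the source made its calls, unless noted: active means viability at or under a set limit in both replicates, limit being median viability minus 3 SD (cut at about 48% in these data, passing the limit was not always enough); inconclusive means at or under the limit in just one replicate; inactive means at or above the limit in both replicates.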

Tests used:
[1] = reducers of endogenous Her2 protein level, primary screen, SKBR3 breast tumor cells, AlphaScreen, ATP viability (AID 461;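 active means Her2 level under about 52% in both replicate screens, with viability over 70% of control, limit read from the data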;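 on Her2 level: lower value means less Her2 protein in the cells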;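 on viability: percent of carrier control wells set as 100% viability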); settings: 18-24 h, measured here: SKBR3 viability, ATP luminescence, at 10 µM
[2] = target: Receptor tyrosine-protein kinase erbB-2 (Homo sapiens) (UniProt P04626); test: as above; settings: 18-24 h, at 10 µM, stronger effect = lower value
[3] = SK-BR-3 cell growth inhibitors, pilot screen, 24 h, human (AID 572;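 active means viability at or below 10% of carrier control in both of two separate runs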;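 further: compound exposure lasted between 18 and 24 h rather than exactly 24 h; 100% = carrier-treated control wells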); settings: SK-BR-3 viability, CellTiter-Glo luminescence, at 10 µM, stronger effect = lower value
[4] = HUVEC growth inhibition – cell-based, human, primary screen (AID 575;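 active means viability at or below 30% in both replicate assays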;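 further: 100% = median of untreated cell wells with 0.1% DMSO on each plate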); settings: HUVEC proliferation, CellTiter-Glo luminescence, 72 h; at 10 µM; stronger effect = lower value
[5] = growth inhibitors of H69AR lung tumor, primary screen, human, duplicate replicates (AID 580); settings: H69AR lung tumor cells viability, ATP luminescence, 72 h; at 10 µM; stronger effect = lower value;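 further: 100% = mean luminescence of untreated wells and 0% = no signal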
[6] = reversal of MRP1-mediated doxorubicin resistance, pilot screen, H69AR cells, doxorubicin co-treatment (AID 601;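 active means viability loss from added drug above about 55%, and viability with drug at most 40%, in both replicates, limit read from the data, passing the limit was not always enough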); settings: CellTiter-Glo, 72 h, at 10 µM; for differential viability (reversal): stronger effect = higher value
[7] = 384-well plate pilot, post-Golgi transport modulator project, inhibition of yeast transport mutant growth (AID 636; in the data active means inhibition above about 31%); settings: absorbance 615 nm, about 18 h, stronger effect = higher value
[8] = growth suppression of yeast trafficking mutant, preliminary HTS, modulators of trafficking downstream of Golgi apparatus project, 1536-format plate, OD 615 nm (AID 637; in the data active means inhibition above about 30%); settings: yeast transport mutant growth, absorbance 615 nm, 18 h; stronger effect = higher value
[9] = OD615 S. cerevisiae growth inhibition, permissive medium, pilot counter-assay, permissive growth control for S. cerevisiae lifespan shortening project (AID 705;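 active means growth inhibition above 25% in both replicates, a cutoff set 3 SD above the mean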); settings: OD615, 24 h, at 10 µM, stronger effect = higher value
[10] = Restrictive medium S. cerevisiae growth inhibition, OD615, pilot screen of yeast lifespan reduction project, restrictive growth control (AID 706;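 active means growth inhibition above a set limit, 3 SD over mean compound inhibition, in both replicates, cut at about 43% in these data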;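 further: modified DeaD lifespan yeast strain shifted to restrictive glucose medium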); settings: OD615, 48 h, at 10 µM, stronger effect = higher value
[11] = viability gain of MRP-1-high H69AR cells under doxorubicin, pilot screen, MRP-1 activator project, CellTiter-Glo, duplicate (AID 807;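 active means viability increase at or above a cutoff of the median across tested compounds plus 3 SD, cut at about 8.5% in these data, passing the limit was not always enough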;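 further: compound pretreatment 18-22 h then 72 h combined with doxorubicin; 0% = doxorubicin alone and 100% = vehicle without doxorubicin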); settings: H69AR viability with doxorubicin, CellTiter-Glo luminescence; at 10 µM; stronger effect = higher value
[12] = growth suppression of beta-catenin knockout HCT116, pilot screen, human colon tumor cells (AID 823;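 active means cell viability at or below a set limit in both duplicate runs, the limit being the all-compound median minus 4 SD, cut at about 23% in these data, passing the limit was not always enough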;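 further: 0% = wells killed by 20 µM Hyamine and 100% = untreated DMSO cell wells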); settings: CellTiter-Glo, 60 h, at 10 µM, stronger effect = lower value
[13] = growth suppression of PTEN-deleted HCT116, pilot screen, cell-based, HCT116 clonal line, CellTiter-Glo (AID 824;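 active means viability at or below 27.92% in each of two runs, the all-compound median minus 4 SD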;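 further: 0% = 20 µM Hyamine control and 100% = vehicle cell control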); settings: 60 h, at 10 µM, stronger effect = lower value
[14] = inhibitors of the yeast RAM network, pilot screen, dse1pr::URA3 reporter, 5-FOA selection (AID 869;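 active means inhibition over a set limit, the all-compound mean plus 3 SD, in both replicate runs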;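 further: 0% = DMSO wells with no growth and 100% = 10 µM 1-NA-PP1 with full growth; RAM network block rescues cells from 5-FOA so hits raise OD615 growth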); settings: S. cerevisiae dse1pr::URA3 5-FOA growth, OD615, 2 d; at 10 µM; stronger effect = higher value; strain carries analog-sensitive mutant Cbk1 kinase
[15] = RAM signaling pathway blockade in yeast – S. cerevisiae, Pdr1DBD-CYC8 efflux-inhibited sensitized strain, primary screen (AID 1298;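 active means RAM network inhibition above 8.4% in each of two replicates, 3 SD over the compound average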;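 further: 0% = DMSO untreated cells without growth and 100% = 10 µM 1-NA-PP1 full growth; higher means more yeast growth rescued from 5-FOA killing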); settings: S. cerevisiae cbk1-as DSE1-URA3 strain, 5-FOA growth OD615, 2 d; at 50 µM; stronger effect = higher value
[16] = H69AR cells + 2 uM doxorubicin, measured here: viability with 2 uM doxorubicin, stronger effect = lower value
[17] = H69AR cells, compound alone cytotoxicity

Sequence of Receptor tyrosine-protein kinase erbB-2 (Homo sapiens) (P04626 whole entry, looked up): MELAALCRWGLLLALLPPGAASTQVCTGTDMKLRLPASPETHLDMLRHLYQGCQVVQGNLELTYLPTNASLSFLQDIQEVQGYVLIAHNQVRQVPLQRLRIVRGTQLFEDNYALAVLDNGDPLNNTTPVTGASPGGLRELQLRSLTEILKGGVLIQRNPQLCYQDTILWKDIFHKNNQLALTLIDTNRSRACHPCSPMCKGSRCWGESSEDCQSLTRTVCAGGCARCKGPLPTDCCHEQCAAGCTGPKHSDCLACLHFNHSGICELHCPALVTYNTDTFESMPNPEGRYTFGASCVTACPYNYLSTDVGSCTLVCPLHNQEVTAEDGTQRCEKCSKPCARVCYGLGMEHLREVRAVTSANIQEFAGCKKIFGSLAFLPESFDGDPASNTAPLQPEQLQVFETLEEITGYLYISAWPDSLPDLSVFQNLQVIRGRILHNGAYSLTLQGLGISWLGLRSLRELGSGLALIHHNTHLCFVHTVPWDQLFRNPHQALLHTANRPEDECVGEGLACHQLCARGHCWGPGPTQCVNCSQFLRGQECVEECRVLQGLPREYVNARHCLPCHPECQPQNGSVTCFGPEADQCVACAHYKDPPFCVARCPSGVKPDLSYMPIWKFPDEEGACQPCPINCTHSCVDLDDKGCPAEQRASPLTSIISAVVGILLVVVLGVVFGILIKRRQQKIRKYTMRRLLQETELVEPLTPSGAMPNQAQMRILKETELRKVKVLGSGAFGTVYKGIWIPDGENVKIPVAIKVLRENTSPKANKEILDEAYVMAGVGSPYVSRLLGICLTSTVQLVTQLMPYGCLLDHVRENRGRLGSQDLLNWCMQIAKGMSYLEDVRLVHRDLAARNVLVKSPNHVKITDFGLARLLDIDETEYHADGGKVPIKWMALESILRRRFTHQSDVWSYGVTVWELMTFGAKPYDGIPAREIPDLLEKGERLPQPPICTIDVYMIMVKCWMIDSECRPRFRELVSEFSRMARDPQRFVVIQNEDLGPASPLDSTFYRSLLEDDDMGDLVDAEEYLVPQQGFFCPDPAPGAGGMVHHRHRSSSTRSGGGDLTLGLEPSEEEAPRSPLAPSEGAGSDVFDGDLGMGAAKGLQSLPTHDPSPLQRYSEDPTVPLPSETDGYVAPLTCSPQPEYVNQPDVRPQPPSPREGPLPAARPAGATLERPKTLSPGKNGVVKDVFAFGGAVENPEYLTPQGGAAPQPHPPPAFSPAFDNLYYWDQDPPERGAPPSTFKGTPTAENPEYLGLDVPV

CC(=O)c1cccc(NC(=O)CCOc2ccccc2)c1
96.3%: viability [6, 16]
98.3%: viability [6, 17]
96%: viability [1]
inactive: Her2 level [2] 121% | viability [3] 96% | viability [4] 106% | viability [5] 98.3% | differential viability (reversal) ([6]; H69AR cells + 2 uM doxorubicin) 1.96% | inhibition [7] 1.04% | inhibition [8] -12.8% | growth inhibition [9] 5.62% | growth inhibition [10] 4.36% | viability increase [11] -1.33% | viability [12] 102% | viability [13] 95% | inhibition [14] 1.27% | RAM network inhibition [15] 1.57%

CC(C)(C)NC(=O)CSc1nnc(-c2ccccn2)n1-c1ccccc1
inactive: Her2 level [2] 126% | viability [3] 98.5% | viability [4] 105% | viability [5] 91.9% | differential viability (reversal) ([6]; H69AR cells + 2 uM doxorubicin) 0.06% | inhibition [7] -5.2% | inhibition [8] -3% | growth inhibition [9] -14% | growth inhibition [10] -6.57% | viability increase [11] -0.63% | viability [12] 100% | viability [13] 92.9% | inhibition [14] 0.43% | RAM network inhibition [15] 1.1%
98.5%: viability [1]
91.9%: viability [6, 16] | viability [6, 17]

Cc1cccc(OCCNC(=O)c2ncn[nH]2)c1
91.9%: viability [6, 17]
inactive: Her2 level [2] 108% | viability [3] 100% | viability [4] 92.5% | viability [5] 91.9% | differential viability (reversal) ([6]; H69AR cells + 2 uM doxorubicin) 3.36% | inhibition [7] 0% | inhibition [8] -5.17% | growth inhibition [9] -12.5% | growth inhibition [10] -4.79% | viability increase [11] 0.64% | viability [12] 94.2% | viability [13] 99.7% | inhibition [14] 1.01% | RAM network inhibition [15] -0.32%
100%: viability [1]
88.5%: viability [6, 16]

COc1ccc(/C=N/O)cc1COc1ccc(NC(C)=O)cc1
103%: viability [6, 17]
90.2%: viability [6, 16]
115%: viability [1]
inactive: Her2 level [2] 98% | viability [3] 115% | viability [4] 102% | viability [5] 103% | differential viability (reversal) ([6]; H69AR cells + 2 uM doxorubicin) 13.2% | inhibition [7] -4.32% | inhibition [8] 1.9% | growth inhibition [9] -5.25% | growth inhibition [10] -2.58% | viability increase [11] -0.85% | viability [12] 90.9% | viability [13] 93.4% | inhibition [14] 0.83% | RAM network inhibition [15] 0.92%

CCCOc1ccc(N2CC(C(=O)Nc3ccc4c(c3)OCO4)CC2=O)cc1 (stereo not drawn)
86.4%: viability [6, 17]
inactive: Her2 level [2] 94% | viability [3] 107% | viability [4] 79.3% | viability [5] 86.4% | differential viability (reversal) ([6]; H69AR cells + 2 uM doxorubicin) -9.04% | inhibition [7] -4.13% | inhibition [8] -1.67% | growth inhibition [9] -11.2% | growth inhibition [10] 12.3% | viability increase [11] -2.44% | viability [12] 107% | viability [13] 102% | inhibition [14] 2.89% | RAM network inhibition [15] 2.77%
95.4%: viability [6, 16]
107%: viability [1]

Cc1ccccc1NC(=O)C1CCCN(S(=O)(=O)c2cnc[nH]2)C1 (stereo not drawn)
92.6%: viability [6, 17]
85.5%: viability [1]
91.2%: viability [6, 16]
inactive: Her2 level [2] 108% | viability [3] 85.5% | viability [4] 95.8% | viability [5] 92.6% | differential viability (reversal) ([6]; H69AR cells + 2 uM doxorubicin) 1.39% | inhibition [7] -3.87% | inhibition [8] 3.33% | growth inhibition [9] -1.35% | growth inhibition [10] 0.61% | viability increase [11] -2.13% | viability [12] 102% | viability [13] 101% | inhibition [14] 2.71% | RAM network inhibition [15] 2.9%

CCC(=O)c1cc(F)c(N2CCN(C(=O)c3ccco3)CC2)cc1C
87.9%: viability [6, 17]
96.3%: viability [6, 16]
82%: viability [1]
inactive: Her2 level [2] 90.5% | viability [3] 82% | viability [4] 91.2% | viability [5] 87.9% | differential viability (reversal) ([6]; H69AR cells + 2 uM doxorubicin) -8.33% | inhibition [7] -0.8% | inhibition [8] 2.13% | growth inhibition [9] -10.3% | growth inhibition [10] -0.62% | viability increase [11] -0.95% | viability [12] 97.9% | viability [13] 88.3% | inhibition [14] 1.4% | RAM network inhibition [15] 0.21%

CCOC(=O)Cc1ccc(NS(=O)(=O)c2ccc(SC)cc2)cc1
82.8%: viability [6, 16]
inactive: Her2 level [2] 88% | viability [3] 89% | viability [4] 67.9% | viability [5] 86.7% | differential viability (reversal) ([6]; H69AR cells + 2 uM doxorubicin) 3.83% | inhibition [7] -5.54% | inhibition [8] -5.08% | growth inhibition [9] 6.06% | growth inhibition [10] -1.98% | viability increase [11] -4.85% | viability [12] 94.4% | viability [13] 88.1% | inhibition [14] 0.825% | RAM network inhibition [15] 2.83%
86.7%: viability [6, 17]
89%: viability [1]

Cc1ccc(N(C)C(=O)N2CCN(c3ccccn3)CC2)cc1
94.5%: viability [1]
98.2%: viability [6, 17]
90.7%: viability [6, 16]
inactive: Her2 level [2] 112% | viability [3] 94.5% | viability [4] 109% | viability [5] 98.2% | differential viability (reversal) ([6]; H69AR cells + 2 uM doxorubicin) 7.52% | inhibition [7] 2.27% | inhibition [8] -0.5% | growth inhibition [9] 0.955% | growth inhibition [10] 5.44% | viability increase [11] -1.03% | viability [12] 97.6% | viability [13] 97.1% | inhibition [14] 1.14% | RAM network inhibition [15] -0.55%
